Screens: PubChem, National Center for Advancing Translational Sciences (NCATS)
Pf growth 96h – Primary qHTS for delayed death inhibitors of the malarial parasite plastid, 96 hour incubation | Potency, µM (doses to about 28.7 µM), actives largely listed as inhibitors | P. falciparum luciferase reporter growth, 96 h | 320,000 compounds, 6.9% hits | AID 504834, 2011
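96 h incubation, 37 C, 5% CO2, of luciferase-reporter P. falciparum-infected RBCs (2% hematocrit, 0.05% parasitemia final) with test compounds; endpoint luminescence.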
HCMV inh – qHTS Assay for inhibitors of the human cytomegalovirus (HCMV); HFF cells, HCMV-luciferase reporter, 72 h; hits give low values; activity change, negative = inhibition, % at 57.5 µM; 410,000 compounds, 4.5% hits; in the data active = activity change below about -60%; inconclusive = no clear call, values can overlap the other calls; inactive = above about -39%
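Luciferase read-out from HCMV-luciferase-infected HFFs (MOI 1 PFU/cell) 72 h post infection at 37C; compounds added after 16 h cell attachment; activity normalized between buffer-only basal and Salinomycin (10uM) inhibitor controls.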
Cycloheximide cs – Cycloheximide Counterscreen for Small Molecule Inhibitors of Shiga Toxin | AID 2314, 2010 | max response, % | 300,000 compounds, 12% hits | cell reporter, cycloheximide protein synthesis inhibition counterscreen; in the data active = max response mostly above about 13%, no sharp cut-off; inactive = mostly below about 14%; note: read at 38.3 µM for the half of the compounds with a filed dose
Shiga inhibitor – A qHTS for Small Molecule Inhibitors of Shiga Toxin; Vero cells, Shiga toxin protein synthesis inhibition reporter; inhibition, % at 38.7 µM; 290,000 compounds, 9.2% hits; AID 2315, 2010; in the data active = inhibition mostly above about 28%, no sharp cut-off; inactive = mostly below about 43%
HCV inh – qHTS Assay for Inhibitors of Hepatitis C Virus (HCV) | Huh7.5.1 HCVcc-Cre infection, luciferase reporter, 44 h | Potency, µM (doses to about 41.8 µM), most hits filed as inhibitors | 340,000 compounds, 3.4% hits | AID 651820, 2012
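Seed cells (1,000/well) for 4 h; treat with compound and infect with HCVcc-Cre, moi about 0.5. Incubate 44 h, then detect luciferase activity.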
Pf growth 48h – Primary qHTS for delayed death inhibitors of the malarial parasite plastid, 48 hour incubation; P. falciparum luciferase growth in erythrocytes, 48 h; 310,000 compounds, 5.9% hits; AID 504832, 2011; Potency, µM (doses to about 28.7 µM), most hits filed as inhibitors
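In quantitative HTS format, infected erythrocytes bearing luciferase-reporter parasites were treated for a single generation at 37 C. Luminescence after adding detection reagent served as the growth measure.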
Each line names hits and unclear results; the compound was inactive in the other large screens. A selection: hits, their analogues and other compounds. The true share with any hit is near 21%. Unless noted, calls come from the whole dose curve; as a rule, active = well fitted inhibition curve with a large enough effect; inconclusive = small, poorly fitted or top-dose-only effect, or another doubt; inactive = no such curve, though single readings can be large or run the other way.

COc1ccc(C(=O)Nc2ccccc2NC(=O)c2ccco2)cc1OC	none
N/C(=N\OC(=O)CC1CCCCC1)c1ccccn1	HCMV inh -60.5
COc1ccc(C2=NS(=O)(=O)N(C)C(C(=O)Nc3ccc4c(c3)OCO4)=C2)cc1OC	Cycloheximide cs 20, HCV inh 13µM
CCc1cc(C(=O)OC)c(NC(=O)CC2SC(=NC)N(C)C2=O)s1 (centres undefined)	HCV inh 16µM
COc1ccccc1CNC(=O)CN(C)S(=O)(=O)c1ccc(F)cc1	none
O=C(Nc1ccc(Cl)cc1)N1CCC(c2ccccc2)C1 (centres undefined)	Cycloheximide cs 42, Shiga inhibitor 116, HCV inh inconclusive
CC1O[C@@H](O[C@H](C)CC[C@@H](C)O)C(O)C[C@H]1O (some centres undefined)	none (no result: Cycloheximide cs, Shiga inhibitor)
Cc1ccc(N2C(=O)C(CC(=O)Nc3cccc(F)c3)N(C3CC3)C2=O)cc1 (centres undefined)	Cycloheximide cs 17.9
Cc1ccc(C(=O)N2CCC(C(=O)NC3CCCCCC3)CC2)cc1	Pf growth 96h inconclusive, Cycloheximide cs 27.6, Pf growth 48h inconclusive
CC(C)OC(=O)Nc1ccc2c(c1)N(C(=O)N1CCN(C)CC1)c1ccccc1CC2	Pf growth 96h inconclusive, Cycloheximide cs 30, HCV inh inconclusive
CC1=C(O)C(=O)OC1c1c(Cl)cccc1Cl (centres undefined)	none
Cc1cccc(Cn2c(CNS(=O)(=O)c3ccc(C(C)C)cc3)nc3cccnc32)c1	none (no result: Pf growth 96h, Cycloheximide cs, Shiga inhibitor, HCV inh, Pf growth 48h)
Cc1ccc(-n2c(SCC(=O)N3CC(=O)Nc4ccccc43)nc3ccccc3c2=O)cc1C	Pf growth 96h 8.28µM, HCMV inh -80.0, HCV inh inconclusive, Pf growth 48h 10.4µM
CN(Cc1ccccc1)C(=O)CCSc1nc(-c2ccc3c(c2)OCO3)cc(C(F)(F)F)n1	HCV inh 10µM, Pf growth 48h 9.3µM
Fc1ccc(NC(=S)Nc2ccccc2Cl)cc1	none
CCOC(=O)Cn1c(=O)cc(C)c2ccccc21	none
CCOC(=O)c1cnc2ccc(OCC)cc2c1N1CCN(c2ccccc2)CC1	HCV inh inconclusive, Pf growth 48h inconclusive (no result: Pf growth 96h)
COc1ccc(C2NN=C(c3ccc(C)cc3)S2)cc1OC (centres undefined)	Pf growth 96h 1.9µM, Cycloheximide cs 38, Shiga inhibitor 92, HCV inh inconclusive
Cc1ccc2[nH]c3c(c2c1)CCC3=O	HCV inh inconclusive
N/C(=N\OC(=O)CC1CCCCC1)c1ccncc1	Pf growth 96h inconclusive, Cycloheximide cs 16.6, Shiga inhibitor 58.3
CCN(C[C@H]1N[C@@](CC)(C(=O)OC)[C@H]2C(=O)N(C)C(=O)[C@@H]12)C(=O)C1CCCCC1	none (no result: Pf growth 96h, Cycloheximide cs, Shiga inhibitor, Pf growth 48h)
COc1ccc(/C=C/c2nc3ccccc3n2Cc2ccccc2OC)cc1	Pf growth 96h inconclusive, HCMV inh -98, Cycloheximide cs 69, Shiga inhibitor 106, HCV inh inconclusive, Pf growth 48h inconclusive
Cc1cccc2nc(-c3ccccc3)c(-c3ccc(CN4CCC(n5cc(-c6ccccc6)[nH]c5=O)CC4)cc3)nc12	none (no result: Pf growth 96h, Cycloheximide cs, Shiga inhibitor, HCV inh, Pf growth 48h)
CN(C)S(=O)(=O)c1cccc(NC(=O)COC(=O)/C=C/c2ccc3c(c2)OCO3)c1	Cycloheximide cs 16
Cc1ccccc1C(=O)NC(=S)Nc1ccccc1C(F)(F)F	Pf growth 96h inconclusive
COC(=O)C1=C(C)N(C(C)C)C(=O)C1(NC(=O)c1ccccc1OC)C(F)(F)F (centres undefined)	none (no result: Pf growth 96h, Cycloheximide cs, Shiga inhibitor, HCV inh, Pf growth 48h)
Cc1ccc(-n2ncc(C(=O)NCCCN3CCc4ccccc4C3)c2C2CCN(C(=O)OC(C)(C)C)CC2)cc1C	none (no result: Pf growth 96h, Cycloheximide cs, Shiga inhibitor, HCV inh, Pf growth 48h)
CC1CCCN(c2ccc([N+](=O)[O-])s2)C1 (centres undefined)	Cycloheximide cs 16
CC(=O)NC(c1ccccc1)c1nc(-c2ccc3ccccc3c2)cs1 (centres undefined)	none (no result: Pf growth 96h, Cycloheximide cs, Shiga inhibitor, HCV inh, Pf growth 48h)
O=C(N/N=C/C(Br)=C/c1ccccc1)C(O)c1ccccc1 (centres undefined)	Cycloheximide cs 44, Shiga inhibitor 74, HCV inh inconclusive
CCN(CC)c1ccc(/C=C/c2cc(-c3ccccc3)c3ccccc3n2)cc1	Pf growth 96h 11.7µM, Cycloheximide cs 16.0, HCV inh 14.1µM, Pf growth 48h inconclusive
CC1(C)O[C@@H]2[C@H](O1)[C@@H](COS(=O)(=O)O)O[C@H]2n1c(=S)[nH]c2c(=O)[nH]c(N)nc21	none (no result: Cycloheximide cs, Shiga inhibitor)
CC(C)(C)c1ccc(Cn2c(=N)n(CC(O)c3ccco3)c3ccccc32)cc1 (centres undefined)	Pf growth 96h 12µM, HCV inh 10µM, Pf growth 48h 2.3µM (no result: HCMV inh)
O=C(NCCc1ccccc1)c1ccc(=O)[nH]c1	Shiga inhibitor 57
O=C(NCCc1ccccc1)C1CCC(CNc2c(N3CCCCC3)c(=O)c2=O)CC1 (centres undefined)	Pf growth 96h 12µM
CCOC(=O)c1c(C)c(/C=N/Nc2ccccc2)n(C)c1C	Pf growth 96h inconclusive, Cycloheximide cs 13, Pf growth 48h inconclusive
Cn1c(Cc2c[nH]c3ccccc23)n[nH]c1=S	none (no result: Pf growth 48h)
O=C(O)CCC(=O)N(Cc1ccco1)C1CC(=O)N(c2ccccc2)C1=O (centres undefined)	none
COc1cc(Cl)c(C)cc1NC(=O)c1cnc(N2CCOCC2)c2ccccc12	none (no result: Pf growth 96h, Cycloheximide cs, Shiga inhibitor, HCV inh, Pf growth 48h)
COc1ccccc1NC(=O)c1cccc(S(=O)(=O)N2CCN(Cc3ccccc3)CC2)c1	Pf growth 96h 11.7µM, HCV inh 10µM, Pf growth 48h inconclusive (no result: Cycloheximide cs, Shiga inhibitor)
CCOC(=O)c1noc2ncnc(Nc3ccc(C)c(F)c3)c12	none (no result: Pf growth 96h, Cycloheximide cs, Shiga inhibitor, HCV inh, Pf growth 48h)
O=C(CCc1ccccc1)Nc1ccc(S(=O)(=O)NC2=NCCCCC2)cc1	none (no result: Pf growth 96h, Cycloheximide cs, Shiga inhibitor, Pf growth 48h)
